The supplement of paper PMC6555819

tested on: THRa homodimer (NR concentration 90 nM); experiment: PBM binding z-score (relative to random genomic background probes); higher = stronger binding; sequences stand for … in GC…GCGATTGACAGCGTAGAATGAAGG
In short: (§1)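 Binding z-scores were set against random background probes. The data came from custom Agilent 4×180K protein-binding microarrays carrying double-stranded probes with 34-nt variable regions, incubated 1 h with ligand-free nuclear receptor dimers. Partner-specific antibodies detected binding, and scanned fluorescence was regression-normalized.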

Sequence	PBM binding z-score
CGTCAAAGTTCAAGGTCACGTAACAGAAAGCAGC	4.62
CAGCATAGGTCAGGGCCAGTATAGGAGGAACGTT	-0.231
TTGCCTAGGTCATTGGGCCAGTATAGTACGCATC	1.05
TATAAAGGGTCAAAGGCCAGAGTACGAATGTCGA	-0.348
TAGCCTAGGTCATTCAGGGGCCACTATAGAAAGC	1.05
AGTCAAAGTTTATCTAGGTAACGTAAGATATGCT	-0.0604
CGAACTACGTCATCCAGGACAGTGAATACATTGA	1.03
CGCACTAGGTCATCCAGGACAGTGAATACATTGA	2.4
CGTCCAAGGTCTAGGTCAGTGAAAGAGACTCGAA	0.936
CAAACTAGTTCAAGAGGTCAAAGTCCGCTTCCCG	1.92
ATATGTAGGTTGGGGTCATTCAGAAAGTAGGGAA	3.84
CGTCCAAGGACAATGCTAGGTCAGTGAAAGCATT	1.91
CCAGACAGGTGAGAAGGTAACTCAGCCTCGATTA	0.236
CATACAGGGTCGGCTAGGCCAGAGTAGGGACGGC	-0.41
ACTCGGAGGACAAAGGTCAGGGCTACGCCAGTGA	1.02
TTACCAAGGTGAACGGTCGTTGATGCACGCCTTG	0.872
GTTACAGGGTCAAGGCCAGAGTACGCGTATTGAT	1.53

tested on: VDR homodimer (NR concentration 270 nM); experiment: as above
In short: as §1

Sequence	PBM binding z-score
TCTCGGAGGACACAAAGGTCAGAGCTTTCCAGAG	2.06
ACTAGTTGGTCAGCTGAGGTCACACCCAATTCGG	2.67
TAGCCTAGGTCATTCAGGGGCCAGCATAGAAAGC	1.44
CGTCCAAGGTCACGGTCAGTGAAAGAGACTCGAA	2.8
AGAATGAGGTCATTAAGATCAGGGAATTGCGGTC	4.67
GCTTACGGGTCCAAGGTTATAGCATGAATAGAAT	1.97
TACCCTAGGTCATTGGGCCAGTATAGTACGCATC	1.77
CGTCAAAGATCAAGGTAACGTAACAGAAAGCAGC	-0.275
CCTTACGGGTCACGTGGTTATAGCACGACGAGCG	0.82
AACGAAAGGTCGAAGGTGAGTATACCCACCCGAA	0.527
CAAACTAGGTCACTAAAGGTCAAAGTCGAATGAC	3.72
ATATGTAGGTTATCTGGGGTCATTCAGACTAGGC	5.88
CGTCCGAGGTCATAGGAGGTCAGTGAAGACAGAT	5.17
GCTGCTAGGTCAACTGATGGTCACCTAAAGCTCG	0.0494
CCTACTGGGCCAAAAAGGTCATTGATGCCGATAA	2.01
CGAACAAGGTCATCCAGGACAGTGAATACATTGA	4.92
TCTTGTAGGTCAATAGAGGTTAAGAAAGTGCGCT	1.63
GATACAGGGTCAAGGTCAGAGTACGCGTATTGAT	4.39
TAGCCTAGGTCGTTCAGGGGCCAGTATAGAAAGC	0.675
ATATGTAGGTTAAGCGTCATTCAGGTTGGTTCGC	0.378

Sequence	PBM binding z-score
AGAATGGGGTTATACGTAGATCAGGGAAGAAAGT	1.86
AATAAAGGGTCATCGTAGGCCAGAGTACGCACAG	3.62
CGTCAAAGTTCAAGGTCACGTAACAGAAAGCAGC	5.21
CAGCATAGGTCAGGGCCAGTATAGGAGGAACGTT	-0.0525
TTGCCTAGGTCATTGGGCCAGTATAGTACGCATC	1.14
TATAAAGGGTCAAAGGCCAGAGTACGAATGTCGA	2.46
TAGCCTAGGTCATTCAGGGGCCACTATAGAAAGC	1.92
AGTCAAAGTTTATCTAGGTAACGTAAGATATGCT	1.31
CGAACTACGTCATCCAGGACAGTGAATACATTGA	0.313
CGCACTAGGTCATCCAGGACAGTGAATACATTGA	1.76
CGTCCAAGGTCTAGGTCAGTGAAAGAGACTCGAA	0.00097
CAAACTAGTTCAAGAGGTCAAAGTCCGCTTCCCG	4.98
ATATGTAGGTTGGGGTCATTCAGAAAGTAGGGAA	6.23
CGTCCAAGGACAATGCTAGGTCAGTGAAAGCATT	0.161
CCAGACAGGTGAGAAGGTAACTCAGCCTCGATTA	0.403
CATACAGGGTCGGCTAGGCCAGAGTAGGGACGGC	0.745
ACTCGGAGGACAAAGGTCAGGGCTACGCCAGTGA	1.33
TTACCAAGGTGAACGGTCGTTGATGCACGCCTTG	-0.356
GTTACAGGGTCAAGGCCAGAGTACGCGTATTGAT	2.86
